According to PubChem BioAssay (NCI):
This is part of a sample that, as a whole, favours compounds with a hit. Of some 83,000 tested, about 20% had one in any assay.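 Assay: single dose, 48 h. Readout: percent growth (0 = no net growth; negative = cell death). Active: <10.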 The source made the active and inactive calls.

Tested on: SNB-75 CNS
Assay: NCI-60 one-dose screen, 48 h (100 = growth as untreated, 0 = no growth, -100 = all killed)
Conditions: 10 µM unless noted

Structure (SMILES) | growth
Cc1cc2c(cc1C)[n+](Cc1ccc3ccccc3n1)cn2Cc1ccc2ccccc2n1 | -1.25% (active)
CCOC(=O)c1sc(NC(=O)COc2cccc(/C=C3\Cc4ccc(Cl)cc4C3=O)c2)nc1C | 113% (inactive)
COc1ccc(/C=C/C(=O)c2cccc(NS(C)(=O)=O)c2)cc1 | 68.6% (inactive)
CCOc1cc(/C=C/C(=O)CC(=O)/C=C/c2ccc(OC(=O)CNCCN(CC)CC)c(OCC)c2)ccc1OC(=O)CNCCN(CC)CC | -15.1% (active)
CC[C@@H](c1ccc(O)c(O)c1)[C@@H](CC)c1ccc(O)c(O)c1 | 82.4% (inactive)
CCCCCc1c(C)[nH]c(/C=C2\N=C(c3ccc[nH]3)C=C2Oc2ccc(Cl)cc2)c1C | -40% [100 µM] (active)
O=C(O)C1CCN(S(=O)(=O)c2ccc(-c3ccccc3)cc2)CC1 | 102% (inactive)
CCCCCN1C(=O)CCC1=O | 98.6% (inactive)
O=C(O)c1ccc(CNS(=O)(=O)c2ccc3ccccc3c2)cc1 | 90.8% (inactive)
COc1cc(-c2nc3sc4c(c3c(=O)[nH]2)CCCCCC4)cc(OC)c1OC | -0.669% (active)
C/C(=C\CCc1ccoc1)CC/C=C(\C)CCCNc1ccc(F)cc1 | 94.3% (inactive)
COc1ccc2nc(N/N=C(\C)c3ccccn3)cc(C)c2c1 | -7.43% (active)
C/C(=C\CCc1ccoc1)CC/C=C(\C)CCCC1COC(=O)C1 (stereo unspecified) | 96.7% (inactive)
O=C(CNC(=O)c1cccc2ccccc12)Nc1ccccc1Cc1ccccc1 | 32% [5 µM] (inactive)
NS(=O)(=O)c1ccc(-n2ncc3c(NC4CCCCC4)ncnc32)cc1 | 113% (inactive)
COc1cc(/C=C/C(=O)CC(=O)/C=C/c2ccc(OC(=O)CCNC34CC5CC(CC(C5)C3)C4)c(OC)c2)ccc1OC(=O)CCNC12CC3CC(CC(C3)C1)C2 | 7.02% (active)
C/C(=C\CCc1ccoc1)CC/C=C(\C)CCCN1CCSCC1 | 93.4% (inactive)
COC(=O)[C@H]1[C@H]2C[C@@H]3c4[nH]c5cc(OC)ccc5c4CCN3C[C@H]2C[C@@H](OC(=O)/C=C/c2cc(OC)c(OC)c(OC)c2)[C@@H]1OC | 47.2% (inactive)

Structure (SMILES) | growth
Cc1c2oc3c(C)ccc(C(=O)OC(C)C4NC(=O)C(C(C)C)N(C)C(=O)CN(C)C(=O)C5CCCN5C(=O)C(C(C)C)NC4=O)c3nc-2c(C(=O)OC(C)C2NC(=O)C(C(C)C)N(C)C(=O)CN(C)C(=O)C3CCCN3C(=O)C(C(C)C)NC2=O)c(N)c1=O (stereo unspecified) | -73.8% (active)
CC(C)=CCCC(C)c1ccc(C)c2c1OCN(CC1CCNCC1)C2 (stereo unspecified) | 89.3% (inactive)
Oc1ccccc1/C=N/N1CCCCCC1 | 80.3% (inactive)
CC[n+]1c(/C=C/c2ccc(N3CCCC3)cc2)cccc1/C=C/c1ccc(N2CCCC2)cc1 | -92.7% (active)
O=C1Nc2ccc(C(=O)O)c(O)c2C1=O | 103% (inactive)
CSc1nc2nc3c(c(-c4ccc(C)cc4)c2c(=O)[nH]1)CN(C)C/C3=C\c1ccc(C)cc1 | 93% (inactive)
O=C(/C=C/c1cccc(O)c1)c1cccc(-n2cc(-c3ccccc3)[nH]c2=O)c1 | 41.2% (inactive)
O=[N+]([O-])c1cc([N+](=O)[O-])c(N2CCCC2)cc1NN=C(c1ccc(O)cc1)c1ccc(O)cc1 | 71.8% (inactive)
CC1=C([Se]CC(OC(=O)[C@@H](CSSC(C)(C)C)NC(=O)C(C)(C)C)C(=O)NCCCCCC(=O)OCc2ccccc2)C(=O)c2ccccc2C1=O (stereo partly specified) | -92.5% (active)
C[N+]1(C)C2CC[C@@H]1CC(OC(=O)C(O)c1ccccc1)C2 (stereo partly specified) | 99% (inactive)
O=C(O)CNC(=O)C1(N2C(=O)c3ccccc3C2=O)CCCC1 | 88.2% (inactive)
c1ccc(COc2ccc(Nc3ncnc4c3cnn4-c3ccccc3)cc2)cc1 | 102% (inactive)
Nc1ccccc1-c1ccn[nH]1 | 61.9% (inactive)
C/C(=C\CCc1ccoc1)CC/C=C(\C)CCCN1CCOCC1 | 60.9% (inactive)
O=C(NC1CCCCC1)c1ccc(Nc2ncnc3c2cnn3-c2ccccc2)cc1 | -20.3% (active)
Cc1ccc(-c2csc(N)n2)cc1 | 93.2% (inactive)
COC(=O)C1(NC(=O)CNC(=O)OCc2ccccc2)CCCC1 | 88.4% (inactive)
C[C@]12CC[C@H](O)CC1=CC[C@@H]1[C@@H]2CC[C@]2(C)C(c3cccnc3)=CC[C@@H]12 | 52.4% (inactive)
